From PubChem BioAssay come the findings set out here.

The target of test [1] is Nuclear receptor coactivator 3 (Homo sapiens) (UniProt Q9Y6Q9). Briefly: NCOA3 GAL4-fusion reporter inhibition – cell-based, luminescence, quadruplicate, confirmation (AID 588792;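 active = mean inhibition over 43.08%, the solvent-only control mean plus 3 SD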;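 note: 0% = DMSO treated cells and 100% = gossypol at 36 µM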). To be noted: HEK293 GAL4-SRC3 luciferase reporter, at 3.6 µM, active compounds read high.
The test system of test [2] is transactivating tegument protein VP16 (Human herpesvirus 1), Gal4-VP16 luciferase reporter. The test is described as follows: repression of VP16-driven luciferase reporter – cell-based, luminescence, high throughput, counter-screen for SRC3 inhibitor project (AID 588794; in the data active = inhibition above about 30%). To be noted: mammalian cells, at 3.6 µM, active compounds read high. (In general: In a reporter assay the amount or activity of a reporter protein is the signal.)

Test [3] concerns the target Nuclear receptor coactivator 1 (Homo sapiens) (UniProt Q15788). The test is described as follows: NCOA1 GAL4-fusion reporter inhibition – cell-based, luminescence, quadruplicate, confirmation (AID 588820;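 active = mean inhibition above 46.68%, the untreated control wells mean plus 3 SD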;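 note: 0% = DMSO wells and 100% = gossypol 36 µM treated wells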). As to conditions: HEK293 GAL4-SRC1 luciferase reporter, at 3.6 µM, active compounds read high.
Test [4] can be described thus: repression of VP16-driven luciferase reporter – cell-based, luminescence, high throughput, counter-screen for SRC1 inhibitor project (AID 588824; in the data active = inhibition above about 25%). To be noted: cell-based VP16 transactivation luciferase luminescence; at 3.6 µM; active compounds read high.
Test [5] is described as follows: StAR promoter reporter inhibitors, counter-screen for LRH-1 inverse agonist project, cell-based, luminescence, high throughput (AID 651611; in the data active = inhibition above about 28%). As to conditions: StAR promoter luciferase reporter counterscreen, at 3.6 µM, active compounds read high. (A counterscreen serves to expose hits that act by an unwanted route or on another target.)
Test [6] has as its target Nuclear receptor subfamily 5 group A member 2 (Homo sapiens) (UniProt O00482). Briefly: NR5A2 activity suppression in reporter cells – cell-based, luminescence, confirmation (AID 651613).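 Note: HEK293T cells co-transfected with LRH-1 and StAR promoter luciferase reporter; 0% = vehicle wells and 100% = parental cells lacking receptor.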 As to conditions: cell-based LRH-1 luciferase reporter, inverse agonism; at 3.6 µM; active compounds read high.
Test [7] addresses Steroidogenic factor 1 (Homo sapiens) (UniProt Q13285). Briefly: inverse agonism at SF1 nuclear receptor – cell-based, luminescence, high throughput, counter-screen for LRH-1 inverse agonist project (AID 651614; in the data active = inhibition above about 44%;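 note: cells cotransfected with StAR promoter reporter and SF1 expression vector; 0% = vehicle on cells with receptor and 100% = vehicle on cells lacking receptor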). To be noted: cell-based SF1 luciferase reporter, at 3.6 µM, active compounds read high.
Test [8] in a line: compounds suppressing VP16-driven luciferase signal – cell-based, luminescence, high throughput, counter-screen for LRH-1 inverse agonist project (AID 651615; in the data active = inhibition above about 33%). As to conditions: Gal4-VP16 luciferase reporter cells, at 3.6 µM, active compounds read high.

Where “and” joins values, the source holds several entries; their conditions need not be identical. Equal values may be shown once. A number with no mark means an inactive call. Calls of active or inactive are those of the source. Cut-off read from the data, not from the text of the source, unless noted: active = inhibition above about 42%; inactive = the rest. Numbered stars: 1 amine (or outer) side, 2 acyl side, 3 side chain; on linkers, the order of the positions; unused ones are H or OH. Bridge positions count the residues as written; N and C are the ends. Square brackets hold non-standard residues; d marks the D form. Peptide text beside a SMILES is read from it. ξ: configuration not given here. X1 = CC[C@H](CCC[C@@H](O)[C@@H](C)C(=O)O[C@H](C)[C@@H](C)C/C=C(C)/C(=C\C(=O)[*:1])OC)O[*:2]; NMeξIle = CC[C@H](C)C(NC)C(=O)O; NMeV = CN[C@H](C(=O)O)C(C)C; NMeS = CN[C@@H](CO)C(=O)O

Sequence of Nuclear receptor subfamily 5 group A member 2 (Homo sapiens) (O00482 whole entry, looked up): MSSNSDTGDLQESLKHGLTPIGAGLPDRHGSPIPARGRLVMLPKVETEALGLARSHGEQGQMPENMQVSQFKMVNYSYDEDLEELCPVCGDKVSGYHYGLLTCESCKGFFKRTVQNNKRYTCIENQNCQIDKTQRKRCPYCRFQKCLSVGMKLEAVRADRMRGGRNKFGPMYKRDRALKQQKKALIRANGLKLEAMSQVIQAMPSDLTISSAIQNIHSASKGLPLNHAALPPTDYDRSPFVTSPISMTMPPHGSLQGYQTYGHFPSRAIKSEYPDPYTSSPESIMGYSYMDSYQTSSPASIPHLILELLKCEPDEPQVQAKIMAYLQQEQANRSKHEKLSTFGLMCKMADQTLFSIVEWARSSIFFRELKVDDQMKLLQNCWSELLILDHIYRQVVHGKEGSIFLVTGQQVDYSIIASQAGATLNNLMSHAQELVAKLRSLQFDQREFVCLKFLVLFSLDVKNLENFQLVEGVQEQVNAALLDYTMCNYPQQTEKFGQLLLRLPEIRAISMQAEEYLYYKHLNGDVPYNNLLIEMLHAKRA
Sequence of Steroidogenic factor 1 (Homo sapiens) (Q13285 whole entry, looked up, the tested form may be a part): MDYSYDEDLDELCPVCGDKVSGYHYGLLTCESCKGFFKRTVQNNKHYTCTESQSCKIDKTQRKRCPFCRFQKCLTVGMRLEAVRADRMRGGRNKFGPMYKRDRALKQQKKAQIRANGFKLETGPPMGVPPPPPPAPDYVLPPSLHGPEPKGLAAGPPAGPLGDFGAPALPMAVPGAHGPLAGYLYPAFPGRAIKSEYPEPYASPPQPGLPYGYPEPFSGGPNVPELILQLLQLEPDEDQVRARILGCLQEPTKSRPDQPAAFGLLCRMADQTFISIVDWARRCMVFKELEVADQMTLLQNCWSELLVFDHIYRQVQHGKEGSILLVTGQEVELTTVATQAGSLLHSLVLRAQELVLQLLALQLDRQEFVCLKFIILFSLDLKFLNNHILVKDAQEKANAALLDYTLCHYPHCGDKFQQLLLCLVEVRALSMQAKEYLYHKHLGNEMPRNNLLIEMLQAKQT
Sequence of Nuclear receptor coactivator 1 (Homo sapiens) (Q15788 whole entry, looked up, the tested form may be a part): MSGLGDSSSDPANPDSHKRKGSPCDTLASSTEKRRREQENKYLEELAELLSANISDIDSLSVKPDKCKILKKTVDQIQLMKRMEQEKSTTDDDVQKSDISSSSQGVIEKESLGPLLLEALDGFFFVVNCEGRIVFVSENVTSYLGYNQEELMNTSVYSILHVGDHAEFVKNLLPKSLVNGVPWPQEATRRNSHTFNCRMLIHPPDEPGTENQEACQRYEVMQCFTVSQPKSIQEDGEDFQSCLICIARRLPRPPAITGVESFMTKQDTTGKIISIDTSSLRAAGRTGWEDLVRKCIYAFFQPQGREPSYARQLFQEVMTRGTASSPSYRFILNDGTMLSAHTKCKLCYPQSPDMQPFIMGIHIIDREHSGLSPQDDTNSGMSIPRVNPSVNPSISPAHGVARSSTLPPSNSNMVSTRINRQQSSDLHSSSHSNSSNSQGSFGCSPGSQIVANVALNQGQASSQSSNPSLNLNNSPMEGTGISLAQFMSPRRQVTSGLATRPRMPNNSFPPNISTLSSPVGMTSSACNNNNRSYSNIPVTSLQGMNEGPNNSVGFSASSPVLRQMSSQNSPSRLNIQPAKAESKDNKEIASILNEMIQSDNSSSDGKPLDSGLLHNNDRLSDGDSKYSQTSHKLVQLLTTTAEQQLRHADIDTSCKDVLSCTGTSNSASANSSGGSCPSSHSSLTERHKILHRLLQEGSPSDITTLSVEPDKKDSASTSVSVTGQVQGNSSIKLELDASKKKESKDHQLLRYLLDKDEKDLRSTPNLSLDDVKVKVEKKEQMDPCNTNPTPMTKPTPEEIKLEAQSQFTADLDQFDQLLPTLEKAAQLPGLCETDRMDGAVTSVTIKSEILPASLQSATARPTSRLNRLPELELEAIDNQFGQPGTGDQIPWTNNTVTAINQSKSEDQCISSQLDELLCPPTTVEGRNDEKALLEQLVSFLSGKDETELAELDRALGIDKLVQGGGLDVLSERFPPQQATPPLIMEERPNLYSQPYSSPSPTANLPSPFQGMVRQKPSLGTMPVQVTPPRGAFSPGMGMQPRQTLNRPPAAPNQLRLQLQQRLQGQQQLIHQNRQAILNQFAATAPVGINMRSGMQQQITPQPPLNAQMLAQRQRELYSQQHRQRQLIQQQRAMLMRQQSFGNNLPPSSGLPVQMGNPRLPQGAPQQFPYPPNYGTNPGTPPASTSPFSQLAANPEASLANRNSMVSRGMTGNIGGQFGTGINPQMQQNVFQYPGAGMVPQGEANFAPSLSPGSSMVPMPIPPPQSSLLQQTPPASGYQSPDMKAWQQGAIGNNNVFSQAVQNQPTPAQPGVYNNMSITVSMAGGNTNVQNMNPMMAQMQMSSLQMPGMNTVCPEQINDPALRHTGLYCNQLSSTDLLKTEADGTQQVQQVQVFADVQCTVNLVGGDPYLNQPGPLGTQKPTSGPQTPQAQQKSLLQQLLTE
Sequence of Nuclear receptor coactivator 3 (Homo sapiens) (Q9Y6Q9 whole entry, looked up, the tested form may be a part): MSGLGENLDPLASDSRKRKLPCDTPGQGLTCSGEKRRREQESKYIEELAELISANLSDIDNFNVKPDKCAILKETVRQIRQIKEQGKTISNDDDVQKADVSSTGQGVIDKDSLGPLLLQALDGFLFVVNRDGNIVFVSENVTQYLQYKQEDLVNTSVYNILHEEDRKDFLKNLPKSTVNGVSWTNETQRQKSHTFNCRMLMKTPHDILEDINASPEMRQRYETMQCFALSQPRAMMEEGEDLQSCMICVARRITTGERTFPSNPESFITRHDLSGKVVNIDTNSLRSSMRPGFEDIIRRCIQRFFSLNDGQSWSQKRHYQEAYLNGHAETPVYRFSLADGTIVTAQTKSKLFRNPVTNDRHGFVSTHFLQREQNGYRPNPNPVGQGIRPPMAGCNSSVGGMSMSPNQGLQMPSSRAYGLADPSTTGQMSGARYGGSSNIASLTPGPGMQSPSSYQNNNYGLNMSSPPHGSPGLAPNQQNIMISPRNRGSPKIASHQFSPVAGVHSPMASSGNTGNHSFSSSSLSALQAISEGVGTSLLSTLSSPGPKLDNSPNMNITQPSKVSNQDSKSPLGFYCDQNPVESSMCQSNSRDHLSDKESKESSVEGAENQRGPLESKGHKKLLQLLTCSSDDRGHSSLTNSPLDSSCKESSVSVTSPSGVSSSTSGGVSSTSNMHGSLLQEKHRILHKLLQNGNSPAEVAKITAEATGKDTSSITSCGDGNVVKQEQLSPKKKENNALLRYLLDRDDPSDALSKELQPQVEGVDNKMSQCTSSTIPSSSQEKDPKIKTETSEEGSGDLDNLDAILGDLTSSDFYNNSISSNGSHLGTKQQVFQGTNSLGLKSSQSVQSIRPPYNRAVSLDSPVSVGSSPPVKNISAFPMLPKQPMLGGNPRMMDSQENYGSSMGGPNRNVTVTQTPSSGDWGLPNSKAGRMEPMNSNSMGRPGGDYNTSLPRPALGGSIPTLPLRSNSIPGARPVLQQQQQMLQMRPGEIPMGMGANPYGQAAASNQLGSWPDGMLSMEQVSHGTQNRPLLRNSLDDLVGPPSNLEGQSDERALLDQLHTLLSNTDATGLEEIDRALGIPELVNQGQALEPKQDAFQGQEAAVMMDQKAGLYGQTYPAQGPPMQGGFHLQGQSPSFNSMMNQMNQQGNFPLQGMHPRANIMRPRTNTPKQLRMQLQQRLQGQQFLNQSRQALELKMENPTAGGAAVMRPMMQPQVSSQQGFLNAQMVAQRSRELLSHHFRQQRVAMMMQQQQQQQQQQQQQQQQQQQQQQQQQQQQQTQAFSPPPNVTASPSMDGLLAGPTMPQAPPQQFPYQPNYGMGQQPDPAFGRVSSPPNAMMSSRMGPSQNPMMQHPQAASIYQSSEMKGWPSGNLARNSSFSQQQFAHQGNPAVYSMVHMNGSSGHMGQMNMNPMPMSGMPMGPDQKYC

On to `C=CS(=O)(=O)N(Cc1ccc(Cl)c(Cl)c1)C[C@@H](O)CO`, for which the inhibition – broadly, the relative decrease from the control value, in per cent – in test [1] is 42.6%; in test [2] it was 19.1%; in test [3], 8.46%; in test [4], 13.3%; in test [5], 55.4% (active); in test [6] it was 50.4% (active). Moreover, the inhibition is 58% (active) in test [7] and 28.3% in test [8].
As for `CC[C@@H]1CCC[C@@H](O)[C@@H](C)C(=O)O[C@H](C)[C@@H](C)C/C=C(C)/C(OC)=C\C(=O)N(C)C([C@@H](C)CC)C(=O)N(C)[C@@H](C(C)C)C(=O)N(C)[C@@H](COC)C(=O)N2CCC[C@H]2C(=O)N(C)[C@@H](C(C)C)C(=O)N2CCC[C@H]2C(=O)O1` (stereo not given in full) ([NMeξIle][NMeV][NMeS](Me)P[NMeV]P; linker N-C via X1), the inhibition is 79.9% (active) in test [1]; 86.5% (active) in test [2]; 57.1% (active) in test [3]; 87.5% (active) in test [4]; 83% (active) in test [5]; 104% (active) in test [6]. Further, the inhibition was 94.8% (active) in test [7] and 93.1% (active) in test [8].
For the compound `NC1=C(Cl)C(=O)c2ccc(S(N)(=O)=O)cc2C1=O`, the inhibition was 97.5% (active) in test [1]; 93.7% (active) in test [2]; 82% (active) in test [3]; 92.8% (active) in test [4]; 89.7% (active) in test [5]; 106% (active) in test [6]. Also, the inhibition was 94% (active) in test [7] and 95.8% (active) in test [8].
With `CCN1/C(=C/c2ccc3ccccc3[n+]2CC)C=Cc2ccccc21`, the inhibition in test [1] was 74% (active); in test [2], 86.2% (active); in test [3], 55.5% (active); in test [4], 84.7% (active); in test [5], 78.7% (active); in test [6] it was 110% (active). Besides, the inhibition was 93% (active) in test [7] and 89.3% (active) in test [8].
`COc1ccc(CCNC(=O)c2nnn(-c3ccc4c(c3)OCCO4)c2N)cc1OC`: the inhibition in test [1] was 31.7%; in test [2] it was 2.53%; in test [3] it was 13.1%; in test [4], -6.95%; in test [5], 44.7% (active); in test [6], -26.3%. Besides, the inhibition in test [7] was 29%; in test [8], -16.9%.
Turning to `O=c1[nH]cnc2c1nnn2C1OC(CO)C(O)C1O` (stereo not given), the inhibition in test [1] was 59% (active); in test [2] it was 15.3%; in test [3], -5.97%; in test [4], 17%; in test [5] it was 69.7% (active); in test [6] it was 78.6% (active). The inhibition was 71.1% (active) in test [7] and 27.1% in test [8].
For `CCCCCc1ccc(OCCC[n+]2ccccc2)c(CCCCC)c1`, the inhibition in test [1] was 45.8% (active); in test [2], 60.7% (active); in test [3], 31.3%; in test [4], 65.9% (active); in test [5], 37.7% (active); in test [6], 83.3% (active). Also, the inhibition in test [7] is 68.1% (active); in test [8], 82.3% (active).
Consider `O=C(c1ccccc1)c1c2c(cc3sc4ccccc4[n+]13)-c1cccc3cccc-2c13`, for which the inhibition in test [1] was 49% (active); in test [2], 61.2% (active); in test [3], 29.4%; in test [4], 64.6% (active); in test [5], 47.8% (active); in test [6], 99.3% (active). Besides, the values for the inhibition in test [7] and in test [8] were 75.1% (active) and 81.7% (active), respectively.
As to `CC(=NNC(=S)Nc1ccccc1Cl)c1ccccn1`, the inhibition in test [1] is 41.9%; in test [2], 71.8% (active); in test [3] it was 18.6%; in test [4] it was 73% (active); in test [5] it was 84.3% (active); in test [6], 106% (active). Also, the inhibition in test [7] is 91.1% (active); in test [8], 83.9% (active).
As to `O=C(Nc1ccc2c(c1)OCCO2)C(c1cc2ccccc2o1)N1CCN(c2ccc(C(F)(F)F)cn2)CC1` (stereo not given), the inhibition in test [1] is 19.5%; in test [2], 6.65%; in test [3] it was -13.5%; in test [4], -14.1%; in test [5], -29.7%; in test [6], -44.4%. Further, the results for the inhibition in test [7] and in test [8] were -28% and -10.8%, respectively.
Consider `Cc1ccc(-n2c(-c3ccccc3)c[n+]3c2CCc2ccccc2-3)c(C)c1`, for which the inhibition was 61.7% (active) in test [1]; 68.1% (active) in test [2]; 42.5% in test [3]; 69.4% (active) in test [4]; 57.4% (active) in test [5]; 107% (active) in test [6]. Besides, the results for the inhibition in test [7] and in test [8] were 87.7% (active) and 91.7% (active), respectively.
In the case of `N=c1c2c(n(Cc3ccc(F)cc3)c3c1CCC3)CCC2`, the inhibition was 25.9% in test [1]; 42.9% (active) in test [2]; 17.8% in test [3]; 43.6% (active) in test [4]; 41.6% (active) in test [5]; 80.3% (active) in test [6]. Besides, the inhibition in test [7] is 69% (active); in test [8] it was 69.2% (active).
In the case of `Cc1cc(-c2nnc(SCC(=O)Nc3ccccc3C(F)(F)F)o2)c(C)n1-c1ccccc1`, the inhibition in test [1] was 33.3%; in test [2], 11.2%; in test [3], -7.25%; in test [4], -22.9%; in test [5] it was 28.2% (active); in test [6], -50.2%. The values for the inhibition in test [7] and in test [8] were 14.8% and -38.7%, respectively.
For `NC(=S)NN=Cc1nccc2c(C(F)(F)F)cccc12`, the inhibition was 86.8% (active) in test [1]; 69.7% (active) in test [2]; 63.9% (active) in test [3]; 56.4% (active) in test [4]; 89.7% (active) in test [5]; 100% (active) in test [6]. The results for the inhibition in test [7] and in test [8] were 93.2% (active) and 66.5% (active), respectively.
Regarding `CCN1/C(=C/C(C)=C/c2sc3ccccc3[n+]2CC)Sc2ccccc21`, the inhibition was 80.9% (active) in test [1]; 84.2% (active) in test [2]; 58.4% (active) in test [3]; 81.6% (active) in test [4]; 77% (active) and 81.8% (active) in test [5]; 107% (active) and 106% (active) in test [6]. The inhibition is 89.7% (active) and 93.3% (active) in test [7]; 88.1% (active) and 89.4% (active) in test [8].
